# Inconclusive results are not listed. Calls of active or inactive are those of the source. Calls follow the shape of the dose curve; as a rule, active = well fitted cell-killing curve with a large enough effect in the repeat runs; inconclusive = weak or mixed curves, or effect the other way; inactive = no such curve, though single readings can be large or run the other way.
# Assay: qHTS assay to identify small molecule antagonists of the peroxisome proliferator-activated receptor gamma (PPARg) signaling pathway - cell viability counter screen (AID 743194); also: nearly all actives have a fitted effect of over 55% in size
# Conditions: PPARg-bla HEK293H viability, CellTiter-Glo luminescence, 17 h, co-treated with 50 nM rosiglitazone; series mostly up to 62.6 µM; activity change, negative = cytotoxicity: at the top concentration
# Description: U.S. Tox21 Program National Center for Advancing Translational Sciences [NCATS] NIH Chemical Genomics Center [NCGC] U.S. Environmental Protection Agency [EPA] National Institutes of Environmental Health Sciences [NIEHS] National Toxicology Program [NTP] U.S. Food and Drug Administration [FDA] Tox21 Assay Overview: The peroxisome proliferator-activated receptors (PPARs) are lipid-activated transcription factors of the nuclear receptor superfamily with three distinct subtypes namely PPAR alpha, PPAR delta (also called PPAR beta) and PPAR gamma (PPARg). All these subtypes heterodimerize with Retinoid X receptor (RXR) and these heterodimers regulate transcription of various genes. PPAR-gamma receptor (glitazone receptor) is involved in the regulation of glucose and lipid metabolism. To identify the compounds that activate PPAR-gamma signaling, GeneBLAzer PPAR gamma UAS-bla HEK293H cell line (Invitrogen, Carlsbad, CA, USA) containing a beta-lactamase reporter gene under the control of an Upstream Activator Sequence (UAS) was used to screen the Tox21 compound library. The cytotoxicity of the Tox21 compound library against the PPARg-bla cell line was tested in parallel by measuring the cell viability using CellTiter-Glo assay in the same wells.
# Tox21 Assay Protocol Summary: PPARg-bla cells were dispensed at 3000 cells/5uL/well in 1536-well black wall/clear bottom plates using a Multidrop Combi (Thermo Fisher Scientific, Waltham, MA) dispenser. After the assay plates were incubated at 37 C and 5% CO2 for 5 h, 23 nL of compounds dissolved in DMSO, positive controls or DMSO only was transferred to the assay plate by a Pintool station (Kalypsys, San Diego, CA), followed by addition of 1ul Rosiglitazone (50 nM, final concentration in the wells). The assay plates were incubated at 37 C for 17 h, and then 1 uL of LiveBLAzerTM B/G FRET substrate was added using a Bioraptr Flying Reagent Dispenser (FRD) workstation (Beckman Coulter, Indianapolis, IN, USA). The assay plates were incubated at room temperature for 1 h and fluorescence intensity was measured by an Envision plate reader (PerkinElmer, Shelton, CT). For cell viability readout that measures cytotoxicity, 4 ul/well of CellTiter-Glo reagent was added into the assay plates using a Flying Reagent Dispenser. After 30 min incubation at room temperature, the luminescence intensity in the plates was measured using a ViewLux plate reader (PerkinElmer).
# % is scaled to controls: 0 for no effect and ±100 for the full control effect.
row,Compound,"activity change, negative = cytotoxicity"
1,COc1ccc(-n2nc(C(F)F)cc2-c2ccc(S(C)=O)cc2)cc1 (stereo not given),21% (inactive)
2,CC[C@H]1OC(=O)[C@H](C)[C@@H](O[C@H]2C[C@@](C)(OC)[C@@H](O)[C@H](C)O2)[C@H](C)[C@@H](O[C@@H]2O[C@H](C)C[C@H](N(C)C)[C@H]2O)[C@](C)(O)C[C@@H](C)CN(C)[C@H](C)[C@@H](O)[C@]1(C)O,-1.62% (inactive)
3,Cc1ccc(S(=O)(=O)NC(=O)NC2CCCCC2)cc1,0.0538% (inactive)
4,Cc1ccc(N(CCO)CCO)cc1,-9.28% (inactive)
5,c1ccc(CCCc2ccncc2)cc1,-2.54% (inactive)
6,Cc1ccc(Cl)cc1N,24.1% [at 81.1 µM] (inactive)
7,CC1=CC[C@@H]2C[C@H]1C2(C)C,-33.5% [at 13.2 µM] (inactive)
8,C[C@@H]1[C@H](O)[C@@H](C)/C=C/C=C\C=C\C=C\C=C\C=C\C=C\[C@H](O[C@@H]2O[C@H](C)[C@@H](O)[C@H](N)[C@@H]2O)C[C@@H]2O[C@](O)(C[C@@H](O)C[C@@H](O)[C@H](O)CC[C@@H](O)C[C@@H](O)CC(=O)O[C@H]1C)C[C@H](O)[C@H]2C(=O)O (stereo in doubt),-29.1% (inactive)
9,CCCCC[C@H](O)/C=C/[C@H]1[C@H](O)CC(=O)[C@@H]1C/C=C\CCCC(=O)O,7.79% (inactive)
10,COc1ccc(/C=C/C(=O)c2ccc(OC)cc2OC)cc1,-1.71% (inactive)
11,O=S(=O)(O)CO,4.11% (inactive)
12,CC1CCCC(=O)C1=O (stereo not given),7.44% (inactive)
13,O=C(O)CCCc1c[nH]c2ccccc12,13.9% (inactive)
14,CCCCCCC(O)CCOC(C)=O (stereo not given),11.6% [at 232 µM] (inactive)
15,CCC1CCC(CCC(=O)O)C1 (stereo not given),-13.4% [at 81.1 µM] (inactive)
16,C[C@@H]1C[C@H]2[C@@H]3CCC4=CC(=O)C=C[C@]4(C)[C@@]3(F)[C@@H](O)C[C@]2(C)[C@@]1(O)C(=O)COP(=O)(O)O,1.71% (inactive)
17,COC(=O)Nc1nc2ccc(C(=O)C3CC3)cc2[nH]1,-7.98% (inactive)
18,CC[C@H]1OC(=O)[C@H](C)[C@@H](O[C@H]2C[C@@](C)(OC)[C@@H](O)[C@H](C)O2)[C@H](C)[C@@H](O[C@@H]2O[C@H](C)C[C@H](N(C)C)[C@H]2O)[C@](C)(O)C[C@@H](C)C(=O)[C@H](C)[C@@H](O)[C@]1(C)O,30.5% (inactive)
19,CCSC(=O)N(CC)CC,-14.1% (inactive)
20,CC(C)Cc1ccc(CC(=O)O)cc1,1.77% (inactive)

row,Compound,"activity change, negative = cytotoxicity"
1,CC(=O)NNC(C)=O,4.09% [at 81.1 µM] (inactive)
2,COc1ccc(-c2cc(=S)ss2)cc1,8.98% (inactive)
3,CCCCCc1ccco1,-5.55% (inactive)
4,Cc1cccc(C)c1NC(=O)c1cc(S(N)(=O)=O)c(Cl)cc1O,-1.39% (inactive)
5,c1ccc(CNc2ncnc3c2ncn3C2CCCCO2)cc1 (stereo not given),13.9% (inactive)
6,COc1ccc(N)c([N+](=O)[O-])c1,9.72% (inactive)
7,C[C@H](CS)C(=O)N1CCC[C@H]1C(=O)O,9.82% (inactive)
8,COC(C)(C)OC,-0.681% (inactive)
9,CC(=O)N[C@@H](Cc1ccc(O)cc1)C(=O)O,-18% (inactive)
10,CC(C)(C)C(O)/C=C/c1ccc2c(c1)OCO2 (stereo not given),8.81% (inactive)
11,CC[C@H]1OC(=O)[C@H](C)[C@@H](O[C@H]2C[C@@](C)(OC)[C@@H](O)[C@H](C)O2)[C@H](C)[C@@H](O[C@@H]2O[C@H](C)C[C@H](N(C)C)[C@H]2O)[C@](C)(O)C[C@@H](C)/C(=N\OCOCCOC)[C@H](C)[C@@H](O)[C@]1(C)O,3.2% (inactive)
12,CNC1CCCN(c2c(F)cc3c(=O)c(C(=O)O)cn(C4CC4)c3c2OC)C1 (stereo not given),-6.7% (inactive)
13,COc1cc(S(=O)(=O)Nc2ccccc2)c(OC)cc1N,-3.55% (inactive)
14,CCCCOC(=O)CCCCC(=O)OCCCC,2.73% (inactive)
15,CNCc1ccc(NC(=O)c2c[nH]c3c2C(=O)CCC3)cc1,0.529% (inactive)
16,CSSc1ccoc1C,-20.5% (inactive)
17,CCCC(=O)OC(=O)CCC,-2.47% [at 81.1 µM] (inactive)
18,CCOc1ncc(F)c(=O)[nH]1,13.8% (inactive)
19,CC(=O)OCC(=O)[C@@]1(OC(C)=O)[C@@H](C)C[C@H]2[C@@H]3C[C@H](F)C4=CC(=O)C=C[C@]4(C)[C@@]3(F)[C@@H](O)C[C@@]21C,-9.75% (inactive)
20,CCO[Si](C)(CCCOCC1CO1)OCC (stereo not given),10% (inactive)
